This passage reports outcome results from PubChem BioAssay (EPA / NIEHS).

The source made the active and inactive calls. The calls were made as follows: active = hit-call score of the fitted dose curve at least 0.9, where 1 is the maximum; inactive = score below 0.9.

Read-out in this test: Bcl-2 (BID) gene, BID (gene 637)
As to the kind of experiment: LTEA_HepaRG_BID: Life Technologies and Expression Analysis (LTEA) Assay for Bcl-2 (BID) gene using HepaRG (AID 2283476). The settings on record: mRNA level, 48 h; actives raise or lower the signal. The procedure: LTEA_HepaRG is a cell based, multiplexed-readout assay that uses HepaRG, a human liver cell line, with measurements taken at 48 hours after chemical dosing on a 96-well plate.LTEA_HepaRG_BID is one of 102 assay component(s) measured in the LTEA HepaRG cell culture assay. It is a marker of Cell proliferation, survival, death.Data from the assay component LTEA_HepaRG_BID was analyzed into 1 endpoint. This assay endpoint, LTEA_HepaRG_BID, was analyzed with bidirectional fitting relative to DMSO as the negative control and baseline of activity. Using a type of inducible reporter, measures of mRNA induction for gain or loss-of-signal activity can be used to understand regulation of transcription factor activity. To generalize the intended target to other relatable targets, this assay endpoint is annotated to the cell cycle intended target family, where the subfamily is Cell proliferation, survival, death.
A total of 1060 chemcials from the ToxCast library were tested in eight-point concentration-response experiments. Cell culture and cytotoxicity assays were conducted at Thermo Fisher Scientific's Custom Services facility (Madison, WI). A single lot of human HepaRG cells (Thermo Fisher Scientific, Frederick, MD) was used for the cell culture experiments. 96-well format collagen type I coated plates of human HepaRG cells were prepared using established methods. Briefly, cryopreserved HepaRG cells were thawed, plated at a density of approximately 100,000 cells/well in HepaRG Thaw, Plate, and General Purpose media (HPRG770, Thermo Fisher Scientific), and incubated for 48 hours. 0.5% DMSO was selected as vehicle control to balance the requisite need of DMSO in HepaRG cultures to maintain differentiation (for example, baseline metabolism, proportions of hepatocytes vs. cholangiocytes), while enabling further hepatic receptor pathway activation (for example, PXR and CAR) in response to chemical exposure. 48 hours after plating, the culture medium was replaced with HepaRG Serum-Free Incudtion Media. Cells were exposed to each test chemical in duplicate and maintained in CO2 incubators for another 48 hours. Chemical plates were thawed to room temperature and 200x concentrations of treatment groups were prepared. 8-point conentration-reponse curves were made with the highest exposure at 100 uM, followed by half-log dilutions, all in 0.5% DMSO. Each test plate contained variouse controls, induction positive controls (1mM phenobarbital), cytotoxicity positive controls ([…] aflatoxin B1), vehicle controls (0.5% DMSO), and total lysis controls (0.5% DMSO). Cell morphology images were taken using an Essen IncuCyte FLR automated microscope, with six 96-well plates imaged in about 24 minutes. Images were captured and exported and JPEG files. Spent culture media was transfered to black-well plates for the LDH assay, and remaining media was sorted at -80 C for later use. Cells were treated with RLT buffer and frozen until shipped for gene expression analysis. Total RNA was isolated from the cell suspension in 75 uL of Buffer RLT (Qiagen, Germantown, MD 20874) by Quintiles/Expression Analysis (Durham, NC) using a custom isolation procedure. Total RNA from each plate well was transferred to a preamplification plate. Fluidigm's 96.96 Dynamic ArrayTM (Fluidigm, Amsterdam, the Netherlands) technology was used for gene expression analyses by quantitative reverse transcription polymerase chain reaction (qRT-PCR, performed by Quintiles/Expression Analysis, Durham, NC)89. Standard TaqManTM Assays (Applied Biosystems/ThermoFisher Scientific, Foster City, CA) were used to assess the expression of 93 genes selected based on their selectivity and sensitivity to important hepatic receptors known to be modulated by environmental chemicals; importance in human hepatocyte functionality; and hepatotoxicity. […]
Regarding `Clc1cccc(Cl)c1`, the molecule was classed as inactive.

Regarding `OCCN(CCO)CCO`, the molecule was called inactive.

As to `O=C(N[C@H]1CN2CCC1CC2)c1ccc2c(c1)OCCO2`, the molecule was classed as inactive.

For `CC(C)O.CC(C)O.OCCN(CCO)CCO.OCCN(CCO)CCO.[Ti]`, the call was inactive.

In the case of `Oc1cc(Cl)c(Cl)cc1Cl`, the outcome was inactive.

With `COc1ccccc1N`, the result was inactive.

`Clc1cccc(Cl)c1Cl`: the result was inactive.

Turning to `CC(C)(C)c1ccccc1O`, the result was inactive.

Take `Oc1c(Cl)cc(Cl)cc1Cl`: the outcome was inactive.

Regarding `Cc1cc(C)cc(C)c1`, the molecule was classed as inactive.

For `CCCCCCCCCCCCc1cccc(S(=O)(=O)O)c1`, the result was inactive.

For the molecule `CN(C)C(=S)S`, the molecule was called inactive.

Consider `O=C(O)C1(c2ccc3c(c2)OC[C@H](Cc2ccc(-c4ccccc4)cc2)[C@H]3O)CCCC1`, for which the call was inactive.

Take `N#Cc1cccnc1`: the outcome was inactive.
